Compounds without any hit were thinned out: in the full panel of roughly 83,000, 20% have a hit.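 Interpretation: 100, growth as untreated; towards 0, rising growth inhibition; 0, no net growth; 0 to -100, cell death. Compounds scoring below 10 were considered active.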 A number with no mark means an inactive call. Active and inactive are the calls of the source.

This test concerns MDA-MB-468 breast. The experiment in a line: NCI-60 one-dose screen, 48 h (100 = growth as untreated, 0 = no growth, -100 = all killed). Conditions: 10 µM unless noted.
For `CCOC(=O)NNc1cccc(Cl)c1`, the growth is 98.2%.
Take `O=C(/C=C/c1cccc(F)c1)c1cccc(OCCCOc2cccc(C(=O)/C=C/c3cccc(F)c3)c2)c1`: the growth was 75.2%.
As for `CC(NC(=O)Oc1cccc2ccccc12)c1ccccc1` (stereo not given), the growth was 107%.
On to `Cc1cc(C)c(CCc2cc(C)c(C)cc2C)cc1C`, for which the growth is 109%.
As to `CCCN1CCN(c2ccc3nc(-c4ccc5nc(-c6ccc(OCC)cc6)[nH]c5c4)[nH]c3c2)CC1`, the growth was -67.6% (active).
`COc1ccc(/C(C)=C(\c2ccc(OCCN3CCOCC3)cc2)c2ccc(OC(=O)C3CCCCC3)cc2)cc1`: the growth is 116%.
Consider `NC(CS/C(Cl)=C/Cl)C(=O)O` (stereo not given), for which the growth is -38.5% (active).
Take `COc1ccccc1Nc1nc(-c2cc3cccc(C(F)(F)F)c3oc2=O)cs1`: the growth is -2.43% (active).
The figure for `O=C(Nc1cc([N+](=O)[O-])c2[nH]c(=O)c3ccccc3c2c1)C(F)(F)F` is -15.2% (active).
For `C/C(=C\CCc1ccoc1)CC/C=C(\C)CCCN1CCOCC1`, the growth was 5.68% (active).
For `C=CCSC(CC)(CC)C(=O)NC`, the growth is 99.3%.
Regarding `Clc1ccccc1CNc1c2ccccc2nc2ccccc12`, the growth is -27.9% (active).
With `N#Cc1c(-c2ccccc2)cc(-c2ccccc2)n(CCCCC(=O)O)c1=O`, the growth is 89.1%.
As to `Oc1ccc(C#CCOc2ccccc2)cc1CNCCN(Cc1ccccn1)Cc1ccccn1`, the growth was -10.4% (active).
As for `Nc1nc(C(=O)N/N=C/c2ccc(F)cc2)nn1-c1ccc(S(N)(=O)=O)cc1`, the growth was 102%.

For the origin of these results see PubChem BioAssay (NCI).
